Among the data in PubChem BioAssay (NCI) are growth values, retold here.

The panel holds about 83,000 compounds, 20% with a hit somewhere; the sample as a whole holds those more often.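 48-hour exposure, single concentration, 96-well plates; percent growth endpoint where 0 means no net growth. Active: below 10.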 Values without a mark were called inactive. The source made the active and inactive calls.

Test systems include DU-145 prostate; K-562 leukemia; MALME-3M melanoma; MDA-MB-231 breast; RXF 393 renal; SF-268 CNS; SF-295 CNS; SF-539 CNS; UACC-257 melanoma; M14 melanoma; HCT-15 colon; HT29 colon; SNB-75 CNS; SNB-19 CNS; U251 CNS; SK-MEL-5 melanoma; UACC-62 melanoma; LOX IMVI melanoma; SK-MEL-28 melanoma; PC-3 prostate.
Holding throughout (experiment): NCI-60 one-dose screen, 48 h (100 = growth as untreated, 0 = no growth, -100 = all killed)
Details in all cases: 10 µM unless noted

For the compound `CCOC(=O)c1sc2nc(-c3cccc(O)c3)nc(N3CCOCC3)c2c1C`, the growth with DU-145 prostate is 38.9%; in the assay on K-562 leukemia, 60.5%; in the assay with MALME-3M melanoma it was 62.7%; with MDA-MB-231 breast, 47.6%; with RXF 393 renal, 18.4%; in the assay with SF-268 CNS, 48.9%. Further, the growth is 81% in the assay with SF-295 CNS; 51.3% in the assay on SF-539 CNS; 82.6% with UACC-257 melanoma; 69.2% in the assay on M14 melanoma; 43.7% in the assay with HCT-15 colon; 98.2% in the assay on HT29 colon. Besides, the growth is 21.1% with SNB-75 CNS; 69.2% in the assay on SNB-19 CNS; 58.5% in the assay on U251 CNS; 52.7% with SK-MEL-5 melanoma; 71.8% with UACC-62 melanoma; 57.3% with LOX IMVI melanoma. Further, the growth with SK-MEL-28 melanoma is 63.7%.
As to `COc1ccc(/C=C(\C#N)C(=O)Nc2cccc(Nc3nc(SC)nc(-c4cccc([N+](=O)[O-])c4)c3C#N)c2)cc1OC`, the growth in the assay with DU-145 prostate is 107%; with K-562 leukemia, 77.9%; in the assay with MALME-3M melanoma it was 97%; with MDA-MB-231 breast, 68.9%; with RXF 393 renal it was 110%; in the assay with SF-268 CNS, 103%. For the same compound, the growth with SF-295 CNS was 97.2%; in the assay with SF-539 CNS, 93.4%; in the assay on UACC-257 melanoma, 103%; with M14 melanoma, 91.5%; with HCT-15 colon, 95.3%; in the assay with HT29 colon, 113%. The growth in the assay on SNB-75 CNS was 92%; in the assay with SNB-19 CNS, 104%; in the assay with PC-3 prostate, 94.8%; in the assay on SK-MEL-5 melanoma, 94.8%; in the assay on UACC-62 melanoma it was 97%; in the assay on LOX IMVI melanoma it was 97.6%. For the same compound, in the assay on SK-MEL-28 melanoma, the growth is 105%.
Take `COc1ccc(C2CC(c3ccc4ccccc4c3)=NN2/C=C2\SC(=S)N(NC(=O)Cc3ccccc3Nc3c(Cl)cccc3Cl)C2=O)cc1` (configuration not stated): the growth in the assay on DU-145 prostate is 12.2%; in the assay on K-562 leukemia, 10.6%; with MALME-3M melanoma, 52.9%; in the assay with MDA-MB-231 breast, 41%; in the assay on RXF 393 renal it was -8.96% (active); in the assay on SF-268 CNS, 34.6%. The growth with SF-295 CNS was 14.1%; with SF-539 CNS it was -16.9% (active); with UACC-257 melanoma it was 56.2%; with M14 melanoma, -25.1% (active); in the assay on HCT-15 colon it was 19.4%; with HT29 colon, 32.3%. Besides, the growth was -15.7% (active) in the assay on SNB-75 CNS; 32% with SNB-19 CNS; 16.1% with U251 CNS; 19.6% in the assay on SK-MEL-5 melanoma; 42.8% in the assay with UACC-62 melanoma; 37.1% in the assay on LOX IMVI melanoma. In the assay with SK-MEL-28 melanoma, the growth is 57%.
For the compound `O=c1nc2oc3ccc4ccccc4c3cc-2s1`, the growth in the assay on DU-145 prostate is 19%; in the assay with K-562 leukemia it was 11.9%; in the assay on MALME-3M melanoma, 45.2%; with MDA-MB-231 breast, 42.7%; in the assay with RXF 393 renal, -18.5% (active); in the assay with SF-268 CNS, 40.8%. Further, the growth in the assay on SF-295 CNS is 9.97% (active); in the assay on SF-539 CNS it was -25.1% (active); with UACC-257 melanoma, 51.6%; with M14 melanoma it was -33.4% (active); in the assay with HCT-15 colon it was 32.4%; in the assay with HT29 colon it was 15.2%. The growth is -16.1% (active) with SNB-75 CNS; 31.9% with SNB-19 CNS; 12.5% in the assay with U251 CNS; 10.8% in the assay with SK-MEL-5 melanoma; 37.6% in the assay on UACC-62 melanoma; 33.5% in the assay with LOX IMVI melanoma. In addition, in the assay on SK-MEL-28 melanoma, the growth is 56.7%.
With `CON1C(=O)CC[C@]2(C)[C@H]3CC[C@@H]4C([C@@]5(C)CCC(=O)O5)CC[C@@]4(C)[C@]3(C)CC[C@H]2C1(C)C` (some centres not stated), the growth in the assay with DU-145 prostate was 107%; with K-562 leukemia, 83%; in the assay on MALME-3M melanoma, 105%; in the assay on MDA-MB-231 breast, 96.5%; with RXF 393 renal, 98%; in the assay on SF-268 CNS, 97.4%. Further, the growth is 104% in the assay with SF-295 CNS; 99.8% in the assay on SF-539 CNS; 107% with UACC-257 melanoma; 97% with M14 melanoma; 99.8% with HCT-15 colon; 94.6% in the assay with HT29 colon. For the same compound, the growth is 71.5% in the assay on SNB-75 CNS; 96.5% in the assay on SNB-19 CNS; 87.4% with PC-3 prostate; 98.4% in the assay on SK-MEL-5 melanoma; 87.2% with UACC-62 melanoma; 95.1% with LOX IMVI melanoma. Further, the growth in the assay on SK-MEL-28 melanoma was 107%.
For `C#Cc1cccc(NC(=O)c2ccccc2NC(=O)CCl)c1`, the growth in the assay on DU-145 prostate is 96.2% [8.25 µM]; in the assay with K-562 leukemia, 68.2% [8.25 µM]; in the assay with MALME-3M melanoma, 105% [8.25 µM]; in the assay with MDA-MB-231 breast, 111% [8.25 µM]; in the assay on RXF 393 renal, 96.7% [8.25 µM]; in the assay with SF-268 CNS it was 68% [8.25 µM]. Moreover, the growth in the assay on SF-295 CNS is 103% [8.25 µM]; with SF-539 CNS it was 93.4% [8.25 µM]; in the assay on UACC-257 melanoma it was 98.4% [8.25 µM]; in the assay with M14 melanoma it was 83.3% [8.25 µM]; in the assay with HCT-15 colon, 68.7% [8.25 µM]; with HT29 colon, 86.1% [8.25 µM]. For the same compound, the growth in the assay with SNB-75 CNS is 70.5% [8.25 µM]; with SNB-19 CNS, 74.2% [8.25 µM]; in the assay with U251 CNS it was 74.6% [8.25 µM]; in the assay on SK-MEL-5 melanoma, 87.7% [8.25 µM]; with UACC-62 melanoma, 85.1% [8.25 µM]; in the assay on LOX IMVI melanoma it was 91.4% [8.25 µM]. In the assay on SK-MEL-28 melanoma, the growth was 102% [8.25 µM].
As for `NC(=O)c1cc(Br)ccc1NC(=O)/C=C/c1ccccc1`, the growth in the assay on DU-145 prostate was -5.67% (active); with K-562 leukemia, 15%; in the assay on MALME-3M melanoma, 96.5%; with MDA-MB-231 breast, 45.3%; in the assay on RXF 393 renal it was 39.3%; with SF-268 CNS, 43.5%. For the same compound, the growth with SF-295 CNS is 51.3%; with SF-539 CNS, 9.78% (active); in the assay with UACC-257 melanoma, 49.1%; with M14 melanoma, 28.3%; with HCT-15 colon, 30.9%; with HT29 colon, 13.9%. Also, the growth was -7.05% (active) in the assay with SNB-75 CNS; 47.2% in the assay on SNB-19 CNS; 28.7% in the assay on U251 CNS; 12.2% in the assay with SK-MEL-5 melanoma; 43% in the assay on UACC-62 melanoma; 52.1% in the assay with LOX IMVI melanoma. In the assay on SK-MEL-28 melanoma, the growth is 42.2%.
Regarding `COc1ccc(-c2cc(Nc3ccnc(N4CCOCC4)n3)on2)cc1`, the growth in the assay on DU-145 prostate is 19.6%; in the assay with K-562 leukemia, 13.1%; with MALME-3M melanoma, 87.2%; with MDA-MB-231 breast it was 57.9%; in the assay on RXF 393 renal it was -6.95% (active); with SF-268 CNS it was 62.6%. For the same compound, the growth was 39.3% with SF-295 CNS; -31.9% (active) in the assay with SF-539 CNS; 72.7% with UACC-257 melanoma; 26.9% in the assay with M14 melanoma; 20.3% with HCT-15 colon; 9.4% (active) in the assay with HT29 colon. Further, the growth was -3.66% (active) with SNB-75 CNS; 39% in the assay on SNB-19 CNS; 23.2% in the assay with U251 CNS; 19.7% in the assay with SK-MEL-5 melanoma; 60.5% in the assay on UACC-62 melanoma; 51.9% with LOX IMVI melanoma. Moreover, the growth in the assay on SK-MEL-28 melanoma was 69.3%.
